Hits are enriched below; roughly 19% of the tested compounds scored in any of these assays.
Pf growth 96h: inhibits malaria parasite growth, 96 h. Potency, µM (highest dose often 28.7 µM), without a hit: at the top dose activity change, negative = inhibition, usual class: inhibitors. hit rate 6.9% among 320,000. P. falciparum luciferase reporter growth, 96 h. AID 504834; also: potency is read from the fitted curve at half-maximal effect; % is scaled to controls: 0 for no effect and ±100 for the full control effect
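Cell-based qHTS: luciferase-tagged P. falciparum in erythrocytes (2% hematocrit, 0.05% parasitemia final) incubated with compounds for 96 hours, 37 C, 5% CO2; luciferase detection reagent then added and luminescence measured.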
Marburg entry inh: Marburg virus entry inhibition | Marburg virus pseudotyped entry inhibition, cell reporter | hit rate 1.8% among 300,000 | Potency, µM (top dose mostly 37.8 µM), without a hit: at the top dose activity change, negative = inhibition, hits mostly inhibitors; calls by dose curve; tested in HEK293 cells; also: potency is read from the fitted curve at half-maximal effect; % is scaled to controls: 0 for no effect and ±100 for the full control effect
Shiga toxin inh: Shiga toxin inhibition | inhibition, % at 38.7 µM | hit rate 9.2% among 290,000 | Vero cells, Shiga toxin protein synthesis inhibition reporter; in the data active = inhibition mostly above about 28%, no sharp cut-off; inactive = mostly below about 43%; also: 0% is about no effect
Pf growth 48h: inhibits P. falciparum growth in the first generation, 48 h | P. falciparum luciferase growth in erythrocytes, 48 h | Potency, µM (top dose mostly 28.7 µM), for inactives: at the top dose activity change, negative = inhibition, usual class: inhibitors | hit rate 5.9% among 310,000 | AID 504832; also: potency is read from the fitted curve at half-maximal effect; % is scaled to controls: 0 for no effect and ±100 for the full control effect
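First compound was added to culture medium, then infected red cells at 0.1% parasitemia and 2% hematocrit (final). After incubation at 37 C under 5% CO2, luciferase detection reagent was dispensed and light output recorded.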
Lassa entry inh: Lassa virus entry inhibition. hit rate 1.2% among 300,000. AID 540256. Potency, µM (top dose mostly 37.9 µM), without a hit: at the highest dose activity change, negative = inhibition, most hits filed as inhibitors. Lassa virus pseudotype entry inhibition, cell reporter; calls by dose curve; tested in HEK293 cells; also: potency is read from the fitted curve at half-maximal effect; % is scaled to controls: 0 for no effect and ±100 for the full control effect; nearly all actives have a fitted effect of over 50% in size
CHX counter: counter-screen for Shiga toxin inhibitors: cycloheximide protein synthesis inhibition; cell reporter, cycloheximide protein synthesis inhibition counterscreen; max response, %; hit rate 12% among 300,000; AID 2314; in the data active = max response mostly above about 13%, no sharp cut-off; inactive = mostly below about 14%; also: read at 38.3 µM for the half of the compounds with a filed dose; 0% is about no effect
Starred values were filed as active, the others as inactive; [ ] = dose if it differs, or a comment. Unless noted, calls follow the shape of the dose curve; as a rule, active = well fitted inhibition curve with a large enough effect; inconclusive = small, poorly fitted or top-dose-only effect, or another doubt; inactive = no such curve, though single readings can be large or run the other way.

`CCc1cccc2c1NC(=O)[C@]21[C@@H]2C(=O)N(Cc3ccccc3)C(=O)[C@@H]2[C@@H]2CCCN21` gave Pf growth 96h -2%[5.75 µM], Marburg entry inh inconclusive, Shiga toxin inh -20, Pf growth 48h 9.3µM*, Lassa entry inh -2% and CHX counter 1.
`CCCCCC(=O)N1C[C@@H](O)[C@H](n2cc(-c3ccc(F)cc3)nn2)C[C@H]1c1ccccc1` gave Lassa entry inh -7%[46.1 µM].
CCOc1cc(NC(=O)c2ccco2)c(OCC)cc1NC(=O)c1ccco1 was read as Pf growth 96h 13%, Marburg entry inh 11%[46.1 µM], Shiga toxin inh -7, Pf growth 48h inconclusive, Lassa entry inh 10%[46.1 µM] and CHX counter -6.
Cc1cc2nc(SC(C)C(=O)O)[nH]c2cc1C (stereo not drawn) was read as Pf growth 96h inconclusive, Marburg entry inh inconclusive, Shiga toxin inh -5, Pf growth 48h 4%, Lassa entry inh 0% and CHX counter -2.
COc1cccc2oc3ccc(C#Cc4ccccn4)cc3c(=O)c12 was read as Pf growth 96h inactive, Shiga toxin inh 47*, Pf growth 48h 134% and CHX counter 66*.
COCC(C)n1c(C)cc(C(=O)CSc2nnc(N)s2)c1C (stereo not drawn) was read as Marburg entry inh inconclusive, Shiga toxin inh 37, Pf growth 48h inconclusive, Lassa entry inh inconclusive and CHX counter 24*.
For CC(C)(C)c1nnc(N/N=C/c2ccccc2)n(N)c1=O the results were Pf growth 96h 1%, Marburg entry inh inconclusive, Shiga toxin inh 38, Pf growth 48h -2%, Lassa entry inh -4% and CHX counter 11*.
CCOCCCNC(=O)c1cc2c(s1)-c1ccccc1SC2 was read as Pf growth 96h 5.2µM*, Shiga toxin inh 63*, Pf growth 48h 2.6µM* and CHX counter 16.
For Fc1ccc2nc(Nc3ccccc3)sc2c1 the results were Pf growth 96h inactive, Marburg entry inh inconclusive, Shiga toxin inh 118*, Pf growth 48h 263%, Lassa entry inh 13% and CHX counter 36*.
C=CCn1c(SCc2nc3ccccc3c(=O)[nH]2)nc2ccccc2c1=O was read as Marburg entry inh -18%, Shiga toxin inh -15, Pf growth 48h inconclusive, Lassa entry inh -23% and CHX counter 13.
`O=C(C1CCCN(Cc2cccs2)C1)N1CCCCCC1` (stereo not drawn) gave Pf growth 96h 18%, Marburg entry inh inconclusive, Shiga toxin inh -23, Pf growth 48h -12%, Lassa entry inh -6% and CHX counter -5.
For O=C(NCCc1csc(-c2cccnc2)n1)c1ccccc1Br the results were Pf growth 96h -30%, Shiga toxin inh -3, Pf growth 48h inconclusive and CHX counter 0.
`O=C(c1cc(Cl)ccc1Cl)N1CCc2ccccc21` gave Pf growth 96h inconclusive, Marburg entry inh inconclusive, Shiga toxin inh -3, Pf growth 48h -12%, Lassa entry inh -1%[46.1 µM] and CHX counter -3.
CC1c2c([nH]c3ccccc23)CCC1C(=O)O (stereo not drawn) was read as Pf growth 96h 24%, Marburg entry inh 28%, Shiga toxin inh 81, Pf growth 48h 5%, Lassa entry inh 16% and CHX counter 67.
For Cc1cc(C)c(C(=O)/C=C/c2cccc3ccccc23)c(=O)[nH]1 the results were Pf growth 96h inconclusive, Marburg entry inh inconclusive, Shiga toxin inh -12, Pf growth 48h inconclusive, Lassa entry inh 6.3µM* and CHX counter 0.
CC1=C(C(=O)Nc2ccccn2)C(c2ccc(Cl)cc2)NC(=S)N1 (stereo not drawn) was read as Pf growth 96h -13%, Marburg entry inh 8%[46.1 µM], Shiga toxin inh 72*, Pf growth 48h 122%, Lassa entry inh inconclusive and CHX counter 46*.
`O=C(NCc1ccc(Cl)cc1)C1CCCCN1S(=O)(=O)c1ccccc1` (stereo not drawn) gave Pf growth 96h -5%, Marburg entry inh -16%[46.1 µM], Shiga toxin inh 17, Pf growth 48h -7%, Lassa entry inh inconclusive and CHX counter 1.
CCN1CCn2c3c(c4cc(C)ccc42)CCCC31 (stereo not drawn) was read as Pf growth 96h 55%, Marburg entry inh inconclusive, Shiga toxin inh 40, Pf growth 48h 8.3µM*, Lassa entry inh 1% and CHX counter 25*.
CC(Nc1cc(C)cc(C)c1)=[N+](C)CCNS(=O)(=O)c1ccc(Cl)cc1 was read as Pf growth 96h 12%, Marburg entry inh 10µM*, Shiga toxin inh -6, Pf growth 48h -5%, Lassa entry inh -12%[46.1 µM] and CHX counter -3.
CCn1ncc(Br)c1C(=O)Nc1ccc2c(c1)OCCO2 was read as Pf growth 96h 16%, Marburg entry inh inconclusive, Shiga toxin inh 99*, Pf growth 48h 134%, Lassa entry inh -4% and CHX counter 70*.
For COc1ccc(C(=O)c2ccc(Cl)c([N+](=O)[O-])c2)cc1 the results were Pf growth 96h 38%, Marburg entry inh 5.8µM*, Shiga toxin inh -7, Pf growth 48h -6%, Lassa entry inh inconclusive and CHX counter -2.
`COc1cc(S(=O)(=O)N(C)Cc2ccc3c(c2)OCCO3)ccc1NC(C)=O` gave Pf growth 96h inconclusive and Pf growth 48h 7%.
`O=C(OCCN1C(=O)c2cccc3c(N4CCOCC4)ccc(c23)C1=O)c1ccc(Cl)cc1Cl` gave Pf growth 96h inconclusive, Marburg entry inh inconclusive, Shiga toxin inh -11, Pf growth 48h inconclusive, Lassa entry inh inconclusive and CHX counter -7.
CN1CCN(C(=O)C2=C[C@H](c3coc4ccccc4c3=O)C[C@H](OCc3ccc(CO)cc3)O2)CC1 was read as Pf growth 96h inconclusive, Shiga toxin inh 5, Pf growth 48h inconclusive and CHX counter 2.
For CCC(C)NC(=O)CCC(=O)Nc1ccc2nc(N3CC(C)CC(C)C3)cc(C)c2c1 (stereo not drawn) the results were Pf growth 96h 5.9µM*, Marburg entry inh inconclusive, Shiga toxin inh 21, Pf growth 48h 9.3µM*, Lassa entry inh -27%[46.1 µM] and CHX counter 13.
For COc1ccc(-c2nc3ccccc3s2)cc1O the results were Pf growth 96h -11%, Marburg entry inh 7.1µM*, Shiga toxin inh 15, Pf growth 48h -22%, Lassa entry inh 7.1µM* and CHX counter 7.
CCCC(=O)C1=C(O)C(C(=O)OC)C(C)(C)CC1=NC(C)(C)C (stereo not drawn) was read as Marburg entry inh -8%, Shiga toxin inh -14, Pf growth 48h inconclusive, Lassa entry inh 4% and CHX counter -5.
For O=C(CN(C(=O)CCC(=O)Nc1nccs1)c1cccc(F)c1)NCC1CCCO1 (stereo not drawn) the results were Pf growth 96h -7%, Marburg entry inh 6%, Shiga toxin inh -19, Pf growth 48h -3%, Lassa entry inh -7% and CHX counter -2.
`Cc1cccc(/C=C2/SC(=O)N(Cc3ccccc3Cl)C2=O)n1` gave Pf growth 96h inconclusive, Marburg entry inh -13%, Shiga toxin inh 19, Pf growth 48h inconclusive, Lassa entry inh -24% and CHX counter -4.
O=C(NCC1COc2ccccc2O1)c1cc2ccccc2o1 (stereo not drawn) was read as Pf growth 96h inconclusive, Marburg entry inh -1%, Shiga toxin inh 65*, Pf growth 48h inconclusive, Lassa entry inh 20% and CHX counter 31*.

Source: PubChem (National Center for Advancing Translational Sciences (NCATS))
